Most compounds without a hit are left out; they make up all but 10% or so of the library.
3T3 cytotox: NIH 3T3 cell cytotoxicity. NIH 3T3 viability, CellTiter-Glo ATP luminescence, 48-72 h. Potency, µM (doses to about 96.7 µM), hits mostly inhibitors. 4.3% of 94,000 active. AID 1345082; further: nearly all actives have a fitted effect of over 55% in size
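Luminescent ATP readout (CellTiter-Glo, 10 min RT) after 48 or 72 hr compound exposure of NIH 3T3 cells seeded at 400 cells/well in 1536-well format; quantitative HTS.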
FLuc inh: blocks purified firefly luciferase enzyme activity | P08659 | purified P. pyralis luciferase, luminescence, biochemical | Potency, µM (series often up to 115 µM), hits mostly inhibitors | 2.5% of 76,000 active | AID 1347043; further: nearly all actives have a fitted effect of over 65% in size
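Inhibitors were tested against purified firefly luciferase in a biochemical, low-substrate format (both substrates at 10uM) and luminescence measured with a CCD imager.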
NPR1 antag: human Npr1 receptor antagonism. P16066. HEK293 hNpr1 GloSensor cGMP, ANP-stimulated luminescence. Potency, µM (highest dose often 46.3 µM), actives largely listed as inhibitors. 1.6% of 76,000 active. AID 1347048; calls by dose curve; further: nearly all actives have a fitted effect of over 60% in size
Target sequence (P16066 whole entry, looked up): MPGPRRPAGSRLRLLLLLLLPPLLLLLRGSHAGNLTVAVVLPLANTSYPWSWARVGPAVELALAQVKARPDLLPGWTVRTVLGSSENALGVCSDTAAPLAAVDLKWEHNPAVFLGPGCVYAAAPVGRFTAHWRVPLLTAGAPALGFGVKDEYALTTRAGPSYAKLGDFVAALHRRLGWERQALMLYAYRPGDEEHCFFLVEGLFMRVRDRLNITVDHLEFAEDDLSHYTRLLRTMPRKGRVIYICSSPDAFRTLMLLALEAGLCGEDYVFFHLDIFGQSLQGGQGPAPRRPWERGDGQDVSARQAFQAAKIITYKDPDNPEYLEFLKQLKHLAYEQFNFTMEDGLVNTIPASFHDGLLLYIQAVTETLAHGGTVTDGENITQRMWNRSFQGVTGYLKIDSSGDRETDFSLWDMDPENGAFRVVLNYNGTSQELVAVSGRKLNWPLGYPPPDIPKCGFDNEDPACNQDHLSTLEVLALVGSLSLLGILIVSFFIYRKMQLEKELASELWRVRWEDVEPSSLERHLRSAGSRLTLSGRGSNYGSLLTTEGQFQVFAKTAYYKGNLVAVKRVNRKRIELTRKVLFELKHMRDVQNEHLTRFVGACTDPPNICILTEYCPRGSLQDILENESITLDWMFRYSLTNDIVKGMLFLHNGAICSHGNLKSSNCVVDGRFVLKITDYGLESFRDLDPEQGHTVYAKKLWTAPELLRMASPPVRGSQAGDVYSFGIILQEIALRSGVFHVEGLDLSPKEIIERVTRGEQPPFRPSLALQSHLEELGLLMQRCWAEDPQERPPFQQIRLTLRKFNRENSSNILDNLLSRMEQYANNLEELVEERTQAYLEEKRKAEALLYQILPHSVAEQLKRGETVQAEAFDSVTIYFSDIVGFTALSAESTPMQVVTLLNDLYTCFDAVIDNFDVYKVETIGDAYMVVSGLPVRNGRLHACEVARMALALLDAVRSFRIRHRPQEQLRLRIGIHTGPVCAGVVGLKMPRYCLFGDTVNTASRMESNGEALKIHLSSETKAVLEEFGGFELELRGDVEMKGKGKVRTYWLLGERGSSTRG
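HEK293 cells stably expressing human Npr1 and cGMP GloSensor pGS-40F, loaded 2 h with 2% GloSensor reagent, given compound 30 min at room temperature. Luminescence read before and 20 min after 0.1 nM hNppA.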
HEK cytotox: HEK 293 cell cytotoxicity | HEK 293 viability, ATP luminescence (CellTiter-Glo), 48-72 h | Potency, µM (top dose mostly 115 µM), usual class: inhibitors | 6.6% of 94,000 active; further: nearly all actives have a fitted effect of over 60% in size
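HEK 293 cells seeded at 250 cells/well were exposed to compound for 48 or 72 hr at 37 degree Celsius. Viability taken as ATP content by CellTiter-Glo luminescence.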
GPT2 inhibitor: inhibitors of human GPT2 alanine aminotransferase. Q8TD30. Recombinant GPT2, coupled pyruvate oxidase/HRP Amplex Red fluorescence. Potency, µM (titrated, usually from 57.7 µM), usual class: inhibitors. 0.25% of 100,000 active; further: nearly all actives have a fitted effect of over 60% in size
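Recombinant GPT2 (10ng/uL) with 250uM a-KG and 2mM L-alanine, 30 min at room temperature, in HEPES pH 7.5 buffer. Pyruvate detected by pyruvate oxidase/HRP/Amplex Red fluorescence after 30 min in the dark; AOA (50uM) as positive control.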
Each line names hits and unclear results; the compound was inactive in the other large screens. Unless noted, the call rests on the fitted dose curve; in most records, active means well fitted curve in the direction sought with a large enough effect; inconclusive means small, poorly fitted or top-dose-only effect, or another doubt; inactive means no such curve, though single readings can be large; an effect the other way counts as inactive or inconclusive.

O=C(N[C@H]1CCN2C(=O)c3cc(-c4ccccc4)ccc3NC(=O)[C@H]12)c1cccs1	none
O=C(C1CC1)N1CCC2(CC1)CC(Cc1nc(-c3ccncc3)no1)CCO2 (stereo unspecified)	3T3 cytotox inconclusive, NPR1 antag inconclusive, HEK cytotox 44.7µM
O=C(c1ccco1)N1CCC(Cc2nc(-c3ccccc3)no2)CC1	3T3 cytotox inconclusive, NPR1 antag inconclusive, HEK cytotox inconclusive
COc1ccc(C(=O)N2CCC(n3cc(-c4nc(-c5ccccc5)no4)nn3)CC2)c(C)c1	3T3 cytotox inconclusive, NPR1 antag inconclusive, HEK cytotox inconclusive
O=C(c1ccsc1)N1CCCn2cc(-c3ccccc3)nc21	FLuc inh 40µM, HEK cytotox inconclusive
CC1=C[C@@H](CNC(=O)Cn2cnnn2)[C@H](C(C)C)C[C@H]1Cc1nc2ccccc2[nH]1	HEK cytotox inconclusive
O=C(CCc1c[nH]c2ccccc12)Nc1cccc(-c2nnc3n2CCCC3)c1	3T3 cytotox inconclusive, HEK cytotox inconclusive
O=C(c1cc(F)cc(F)c1)N1CCC(Cc2nc(-c3ccc(F)cc3)no2)CC1	3T3 cytotox inconclusive, NPR1 antag inconclusive, HEK cytotox inconclusive
Cc1ccc(Nc2ccnc(N3CCCC(C(=O)NCc4ccc5c(c4)OCO5)C3)n2)cc1 (stereo unspecified)	3T3 cytotox 13µM, HEK cytotox 7.9µM (no result: FLuc inh, NPR1 antag)
O=C(c1ccccc1)N1CCN(CCCn2nc3n(c2=O)CCCC3)CC1	none (no result: FLuc inh, NPR1 antag, GPT2 inhibitor)
O=C(NCC1CN(CC2CC2)CC12CN(c1ccccc1)C2)Nc1ccccc1 (stereo unspecified)	3T3 cytotox 100µM, HEK cytotox inconclusive
COc1ccccc1CN(Cc1ccccc1OC)C[C@@H]1C=C(C)[C@H](Cc2nc3c(C)cccc3[nH]2)C[C@H]1C(C)C	3T3 cytotox 31.6µM, NPR1 antag inconclusive, HEK cytotox 15.8µM
Cc1noc(C)c1S(=O)(=O)N1CCC(C(=O)N2CCC(c3ccccc3)CC2)CC1	3T3 cytotox inconclusive, HEK cytotox inconclusive (no result: FLuc inh, NPR1 antag)
CCOC(=O)[C@@H]1[C@@H](O)C(=O)N(Cc2ccccc2)C12CCN(C(=O)N(C)C)CC2	3T3 cytotox inconclusive (no result: FLuc inh, NPR1 antag, GPT2 inhibitor)
Cn1ccc(C(=O)N2CC(CNc3ccccc3)C3(C2)CN(c2ccccc2)C3)n1 (stereo unspecified)	3T3 cytotox inconclusive, NPR1 antag inconclusive, HEK cytotox 63µM, GPT2 inhibitor inconclusive
CCC1=C(C(=O)OC)C(c2ccccc2)N2C(CC(=O)N(C)Cc3ccccc3)=CSC2=N1 (stereo unspecified)	3T3 cytotox inconclusive, HEK cytotox inconclusive
COc1ccc(Nc2ccc3ncn(-c4ccccc4)c(=O)c3n2)cn1	3T3 cytotox 100µM, HEK cytotox 100µM
O=C(Cn1ccn2nc(-c3ccccc3)c(CO)c2c1=O)Nc1cccc(Br)c1	HEK cytotox inconclusive
O=C(NCc1cccs1)c1ccc2oc(-c3ccncc3)nc2c1	3T3 cytotox inconclusive, HEK cytotox inconclusive (no result: FLuc inh, NPR1 antag)
Cc1ccc(-c2cccc(CN3CCCC3C(=O)NC3CC3)c2)cc1Cl (stereo unspecified)	3T3 cytotox 35.5µM, HEK cytotox 31.6µM (no result: FLuc inh, NPR1 antag, GPT2 inhibitor)
Cc1ccc(NC(=O)Cn2c(=O)n(-c3ccccc3)c(=O)c3c2cc(C)n3C)cc1	3T3 cytotox 22µM, HEK cytotox 40µM
O=C(NCc1ccccc1)c1cnc2n1CCN(CCCc1ccccc1)CC2	3T3 cytotox 25µM, HEK cytotox inconclusive
O=C(C1CC1)N1CCC(c2noc(-c3cccnc3)n2)C1 (stereo unspecified)	none
COc1ccc(C(=O)N2CC(Oc3ccc(-c4nc(-c5ccccc5)no4)cc3)C2)cc1	none
Cc1ccc([S+](=O)([O-])N2CCCC(C(=O)N3CCC(c4nc5ccncc5[nH]4)CC3)C2)cc1 (stereo unspecified)	3T3 cytotox inconclusive, HEK cytotox inconclusive (no result: FLuc inh, NPR1 antag)
Cc1ccc(NC(=O)N2Cc3[nH]cnc3C[C@H]2c2nc(-c3ccncc3)no2)cc1	none
CN1CC(=O)N(C2CCNCC2)Cc2c(NCC3CCCCCC3)ncnc21	3T3 cytotox inconclusive (no result: FLuc inh, NPR1 antag)
Cc1noc2c(NCC3CCOCC3)cc(-c3ccc(Cl)cc3)nc12	3T3 cytotox inconclusive, HEK cytotox 100µM
CN(C)c1ccc(CN[C@H]2CC(C)(C)[C@@H]3C[C@@](C)(O)CC[C@]23CCC(=O)NCCc2c[nH]c3ccccc23)cc1	3T3 cytotox 18µM, HEK cytotox 18µM, GPT2 inhibitor inconclusive
Cc1noc(C)c1-c1cc2cc(C(C)C)oc2c(NCCN2CCOCC2)n1	3T3 cytotox inconclusive, HEK cytotox inconclusive
Cc1cc(C)c(CNC(=O)c2nc(-c3cccc(C(F)(F)F)c3)cc3[nH]ccc23)c(=O)[nH]1	3T3 cytotox inconclusive, HEK cytotox 40µM, GPT2 inhibitor inconclusive
COc1cccc(-c2ccc(CN3CCCC(NC(=O)c4ccccn4)C3)cc2)c1 (stereo unspecified)	3T3 cytotox inconclusive, HEK cytotox 25.1µM (no result: FLuc inh, NPR1 antag)
CCCCNC(=O)C1CCN(C(=O)c2nnn3c2COC(c2ccc(OC)cc2)C3)CC1 (stereo unspecified)	none
O=C(C1CCN(Cc2ccccc2-c2cccnc2)CC1)N1CCCC1	HEK cytotox inconclusive (no result: FLuc inh, NPR1 antag)
CC(=O)Nc1ccccc1-c1c(C)nn2c1N(CCC(C)C)CCC2	3T3 cytotox inconclusive, HEK cytotox inconclusive
COc1ccc(-c2c(C(=O)NCc3cccc(OC)c3)nc3sccn23)cc1	3T3 cytotox inconclusive, HEK cytotox inconclusive (no result: FLuc inh, NPR1 antag)
Cc1cc(NC(=O)N2CCCC(Cn3cnc4cccnc43)C2)ccc1Br (stereo unspecified)	3T3 cytotox inconclusive, HEK cytotox inconclusive
CN1c2cc(C(=O)N3CCN(c4ccc(Cl)cc4)CC3)ccc2C(=O)N2CCCCC21 (stereo unspecified)	NPR1 antag inconclusive, HEK cytotox inconclusive
O=C(NCCNC(=O)c1ccc(Cl)nc1)c1ccc(-c2cncnc2)cc1	HEK cytotox inconclusive (no result: FLuc inh, NPR1 antag, GPT2 inhibitor)
COc1cccc(-c2ccc(C(=O)N3CCC(N[S+](=O)([O-])c4cccs4)CC3)cc2)c1	3T3 cytotox 16µM, HEK cytotox 18µM (no result: FLuc inh, NPR1 antag)
Cc1nn(-c2ccc(C(F)(F)F)cc2)c(C)c1[C@@H]1C=C[C@@H](NC(=O)NC(C)C)C1	3T3 cytotox inconclusive, FLuc inh 14µM, NPR1 antag inconclusive, HEK cytotox 35µM, GPT2 inhibitor inconclusive
CS(=O)(=O)c1ccc(CN2C[C@@H]3C[C@H]2C(=O)N(Cc2ccc(OC(F)(F)F)cc2)c2ccccc2O3)cc1	3T3 cytotox 31.6µM, HEK cytotox 31.6µM
COc1cncc(Nc2cnc3ccc(N(C)Cc4ccc(F)cc4)nn23)c1	3T3 cytotox inconclusive, NPR1 antag inconclusive, HEK cytotox inconclusive, GPT2 inhibitor inconclusive
O=C1N(Cc2ccc(F)c(F)c2)CCCC12CCN(c1nc3ccccc3o1)C2 (stereo unspecified)	3T3 cytotox 40µM, FLuc inh 40µM, HEK cytotox inconclusive
